Binding signal data for 14 sequences are collected here from publication PMC8384837, “Expanding the binding specificity for RNA recognition by a PUF domain”.

What all share (experiment): yeast three-hybrid, YBZ-1, SC-Leu-His + 0.5 mM 3-AT, 4 days
Holding throughout (details): tags: N-Gal4 AD-HA kept; label: inside an RPR1-promoter hybrid RNA with tandem MS2 sites; ssRNA

The target in one assay is PUM1 PUF domain R7-DYV (Homo sapiens, UniProt Q14671 828-1176, S1079D;N1080Y;E1083V). A digest of the protocol:
(§1)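 The interaction score is the logarithmic change in variant frequency from input to selection. It uses log2, with a pseudocount of 1 for absent variants, and frequencies came from PCR-amplified, Illumina-sequenced repeat regions. The libraries were Pumilio-1 PUF domains randomized at the three base-contacting residues per repeat, co-expressed with matching RNA elements in strain YBZ-1 (LexA–MS2 coat fusion, HIS3 reporter). Plating lasted four days on SC-Leu (input) or SC-Leu-His + 0.5 mM 3-AT (selection).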

The target of the next assay is PUM1 PUF domain R8-KRV (Homo sapiens, UniProt Q14671 828-1176, N1122K;Y1123R;Q1126V). A digest of the protocol: as §1
Another assay addresses PUM1 PUF domain R8-RYC (Homo sapiens, UniProt Q14671 828-1176, N1122R;Q1126C). A digest of the protocol: as §1
Another assay has as its target PUM1 PUF domain R8-LYI (Homo sapiens, UniProt Q14671 828-1176, N1122L;Q1126I). The method, boiled down: as §1
The target in a further assay is PUM1 PUF domain R8-GFK (Homo sapiens, UniProt Q14671 828-1176, N1122G;Y1123F;Q1126K). The method, boiled down: as §1
The next assay concerns the target PUM1 PUF domain R1-WKR (Homo sapiens, UniProt Q14671 828-1176, S863W;R864K;Q867R). A digest of the protocol: as §1
In another assay the target is PUM1 PUF domain R1-RGN (Homo sapiens, UniProt Q14671 828-1176, S863R;R864G;Q867N). A digest of the protocol: as §1
For a further assay, the target named is PUM1 PUF domain R1-KAV (Homo sapiens, UniProt Q14671 828-1176, S863K;R864A;Q867V). A digest of the protocol: as §1
The next assay deals with PUM1 PUF domain R2-AWH (Homo sapiens, UniProt Q14671 828-1176, N899A;Y900W;Q903H). The method, boiled down: as §1
Another assay concerns the target PUM1 PUF domain R2-LFA (Homo sapiens, UniProt Q14671 828-1176, N899L;Y900F;Q903A). The method, boiled down:
as §1

A further assay concerns the target PUM1 PUF domain R3-LYR (Homo sapiens, UniProt Q14671 828-1176, C935L;R936Y;Q939R). A digest of the protocol: as §1
Another assay has as its target PUM1 PUF domain R8-RFK (Homo sapiens, UniProt Q14671 828-1176, N1122R;Y1123F;Q1126K). A digest of the protocol: as §1
Another assay addresses PUM1 PUF domain R5-PRK (Homo sapiens, UniProt Q14671 828-1176, C1007P;Q1011K). A digest of the protocol: as §1
A further assay has as its target PUM1 PUF domain R3-VWD (Homo sapiens, UniProt Q14671 828-1176, C935V;R936W;Q939D). A digest of the protocol: as §1
For another assay, the target named is T1, PUM1 PUF domain R6-HFV (Homo sapiens, UniProt Q14671 828-1176, N1043H;Y1044F;Q1047V).
T1 sequence: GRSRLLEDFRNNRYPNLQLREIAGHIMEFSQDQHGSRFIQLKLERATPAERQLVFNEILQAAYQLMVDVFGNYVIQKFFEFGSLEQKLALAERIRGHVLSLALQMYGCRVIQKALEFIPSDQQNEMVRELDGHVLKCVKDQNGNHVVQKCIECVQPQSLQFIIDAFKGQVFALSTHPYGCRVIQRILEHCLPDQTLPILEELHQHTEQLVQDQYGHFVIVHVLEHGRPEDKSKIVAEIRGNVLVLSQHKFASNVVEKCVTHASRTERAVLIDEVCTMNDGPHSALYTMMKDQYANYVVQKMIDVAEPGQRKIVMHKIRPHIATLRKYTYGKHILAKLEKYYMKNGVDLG
A digest of the protocol: as §1

For a further assay, the target named is PUM1 PUF domain R5-RFI (Homo sapiens, UniProt Q14671 828-1176, C1007R;R1008F;Q1011I). The method, boiled down: as §1
A further assay addresses PUM1 PUF domain R4-VMC (Homo sapiens, UniProt Q14671 828-1176, N971V;H972M;Q975C). A digest of the protocol:
as §1

The target in a further assay is T2, PUM1 PUF domain R6-VYH (Homo sapiens, UniProt Q14671 828-1176, N1043V;Q1047H).
T2 sequence: T1 sequence with H216V, F217Y, V220H
A digest of the protocol:
as §1

A further assay deals with PUM1 PUF domain R5-KMV (Homo sapiens, UniProt Q14671 828-1176, C1007K;R1008M;Q1011V). A digest of the protocol: as §1
Another assay addresses PUM1 PUF domain R4-VNV (Homo sapiens, UniProt Q14671 828-1176, N971V;H972N;Q975V). The method, boiled down:
as §1

Numbering of substitutions follows the chain as printed.

Sequence of PUM1 PUF domain R5-PRK (Q14671 828-1176 C1007P/Q1011K): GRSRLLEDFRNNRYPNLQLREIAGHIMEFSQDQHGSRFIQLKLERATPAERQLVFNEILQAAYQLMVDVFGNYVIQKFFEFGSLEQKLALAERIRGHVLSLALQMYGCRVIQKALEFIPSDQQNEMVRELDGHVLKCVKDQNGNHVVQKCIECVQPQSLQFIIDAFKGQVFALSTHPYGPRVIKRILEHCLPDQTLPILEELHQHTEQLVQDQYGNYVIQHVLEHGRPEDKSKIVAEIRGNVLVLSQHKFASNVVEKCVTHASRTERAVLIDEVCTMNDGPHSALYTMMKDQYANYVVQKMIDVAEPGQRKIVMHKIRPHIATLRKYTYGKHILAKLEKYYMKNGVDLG

As for “GGCUAGAACUAGUGGAUCCCCCGGCGCCCGGCGGCUCGAGCCCGGGUAAGUUUAAAUAGUCUGCAUGCCGCCGGGCGCCAUGCCUGCAGGUCGACUCUAGAAAACAUG”, the binding signal in the assay with PUM1 PUF domain R7-DYV is 6 log2 enrichment (interaction score).
In the case of “GGCUAGAACUAGUGGAUCCCCCGGCGCCCGGCGGCUCGAGCCCGGGUAAGCGUAAAUAGUCUGCAUGCCGCCGGGCGCCAUGCCUGCAGGUCGACUCUAGAAAACAUG”, the binding signal with PUM1 PUF domain R8-KRV is 3.19 log2 enrichment (interaction score); in the assay with PUM1 PUF domain R8-RYC, 5.8 log2 enrichment (interaction score); in the assay with PUM1 PUF domain R8-LYI it was 2.78 log2 enrichment (interaction score); in the assay with PUM1 PUF domain R8-GFK it was 3.45 log2 enrichment (interaction score).
As for “GGCUAGAACUAGUGGAUCCCCCGGCGCCCGGCGGCUCGAGCCCGGGUAAGUGUAAAUCGUCUGCAUGCCGCCGGGCGCCAUGCCUGCAGGUCGACUCUAGAAAACAUG”, the binding signal is 1.59 log2 enrichment (interaction score) in the assay with PUM1 PUF domain R1-WKR and 1.85 log2 enrichment (interaction score) in the assay with PUM1 PUF domain R1-RGN.
As to “GGCUAGAACUAGUGGAUCCCCCGGCGCCCGGCGGCUCGAGCCCGGGUAAGUGUAAAUUGUCUGCAUGCCGCCGGGCGCCAUGCCUGCAGGUCGACUCUAGAAAACAUG”, the binding signal is 3.54 log2 enrichment (interaction score) with PUM1 PUF domain R1-WKR, 2.37 log2 enrichment (interaction score) in the assay with PUM1 PUF domain R1-RGN and 2.36 log2 enrichment (interaction score) with PUM1 PUF domain R1-KAV.
In the case of “GGCUAGAACUAGUGGAUCCCCCGGCGCCCGGCGGCUCGAGCCCGGGUAAGUGUAAAAAGUCUGCAUGCCGCCGGGCGCCAUGCCUGCAGGUCGACUCUAGAAAACAUG”, the results for the binding signal with PUM1 PUF domain R2-AWH and with PUM1 PUF domain R2-LFA were 2.3 log2 enrichment (interaction score) and 3.68 log2 enrichment (interaction score), respectively.
In the case of “GGCUAGAACUAGUGGAUCCCCCGGCGCCCGGCGGCUCGAGCCCGGGUAAGUGUAAAUAGUCUGCAUGCCGCCGGGCGCCAUGCCUGCAGGUCGACUCUAGAAAACAUG”, the binding signal was 4.29 log2 enrichment (interaction score) with PUM1 PUF domain R3-LYR; 2.09 log2 enrichment (interaction score) in the assay with PUM1 PUF domain R8-KRV; 6.27 log2 enrichment (interaction score) with PUM1 PUF domain R8-RFK; 5.15 log2 enrichment (interaction score) in the assay with PUM1 PUF domain R8-RYC; 1.1 log2 enrichment (interaction score) in the assay with PUM1 PUF domain R8-LYI; 2.27 log2 enrichment (interaction score) in the assay with PUM1 PUF domain R5-PRK. Moreover, the binding signal is 5.84 log2 enrichment (interaction score) in the assay with PUM1 PUF domain R3-VWD, 2.51 log2 enrichment (interaction score) with PUM1 PUF domain R6-HFV, 3.37 log2 enrichment (interaction score) with PUM1 PUF domain R5-RFI and 2.72 log2 enrichment (interaction score) in the assay with PUM1 PUF domain R4-VMC.
On to “GGCUAGAACUAGUGGAUCCCCCGGCGCCCGGCGGCUCGAGCCCGGGUAAGUGUAAGUAGUCUGCAUGCCGCCGGGCGCCAUGCCUGCAGGUCGACUCUAGAAAACAUG”, for which the binding signal in the assay with PUM1 PUF domain R3-LYR was 5.31 log2 enrichment (interaction score); with PUM1 PUF domain R3-VWD it was 1.13 log2 enrichment (interaction score).
Turning to “GGCUAGAACUAGUGGAUCCCCCGGCGCCCGGCGGCUCGAGCCCGGGUAAGUGUGAAUAGUCUGCAUGCCGCCGGGCGCCAUGCCUGCAGGUCGACUCUAGAAAACAUG”, the binding signal with PUM1 PUF domain R5-PRK is 3.87 log2 enrichment (interaction score); in the assay with PUM1 PUF domain R5-RFI, 3.33 log2 enrichment (interaction score).
Turning to “GGCUAGAACUAGUGGAUCCCCCGGCGCCCGGCGGCUCGAGCCCGGGUAAGUGUUAAUAGUCUGCAUGCCGCCGGGCGCCAUGCCUGCAGGUCGACUCUAGAAAACAUG”, the binding signal with PUM1 PUF domain R5-PRK was 4.06 log2 enrichment (interaction score).
With “GGCUAGAACUAGUGGAUCCCCCGGCGCCCGGCGGCUCGAGCCCGGGUAAGUGAAAAUAGUCUGCAUGCCGCCGGGCGCCAUGCCUGCAGGUCGACUCUAGAAAACAUG”, in the assay with PUM1 PUF domain R6-VYH, the binding signal is 5.62 log2 enrichment (interaction score).
On to “GGCUAGAACUAGUGGAUCCCCCGGCGCCCGGCGGCUCGAGCCCGGGUAAGUGUAAUUAGUCUGCAUGCCGCCGGGCGCCAUGCCUGCAGGUCGACUCUAGAAAACAUG”, for which the binding signal with PUM1 PUF domain R3-LYR was 4.25 log2 enrichment (interaction score).
On to “GGCUAGAACUAGUGGAUCCCCCGGCGCCCGGCGGCUCGAGCCCGGGUAAGUGUCAAUAGUCUGCAUGCCGCCGGGCGCCAUGCCUGCAGGUCGACUCUAGAAAACAUG”, for which the results for the binding signal in the assay with PUM1 PUF domain R5-KMV and with PUM1 PUF domain R5-PRK were 3.71 log2 enrichment (interaction score) and 2.13 log2 enrichment (interaction score), respectively.
Turning to “GGCUAGAACUAGUGGAUCCCCCGGCGCCCGGCGGCUCGAGCCCGGGUAAGUGUAAAUGGUCUGCAUGCCGCCGGGCGCCAUGCCUGCAGGUCGACUCUAGAAAACAUG”, the binding signal with PUM1 PUF domain R1-RGN is 0.76 log2 enrichment (interaction score).
Consider “GGCUAGAACUAGUGGAUCCCCCGGCGCCCGGCGGCUCGAGCCCGGGUAAGUGUACAUAGUCUGCAUGCCGCCGGGCGCCAUGCCUGCAGGUCGACUCUAGAAAACAUG”, for which the binding signal in the assay with PUM1 PUF domain R4-VMC was 2.94 log2 enrichment (interaction score); with PUM1 PUF domain R4-VNV it was 2.33 log2 enrichment (interaction score).
